Source: PubChem BioAssay AID1159580 (chemical genetic matrix, 2015)
Among all 5,500 compounds or so, about 2,000 (36%) were called active. Another 18% or so got no clear call; they are omitted. No stated cut-off is given here; in the data, active means normalized growth mostly below about 0.91 (no sharp cut-off); inconclusive means no clear call, values can overlap the other calls; inactive means mostly above about 0.92. The list shows a part of the results.

Assay: chemical genetic growth profiling, strain panel (AID 1159580);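 further: tested at 20 µM; growth read once vehicle control cultures reached saturation at 30 °C; 1 = growth at the plate median or of vehicle wells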
Conditions: S. cerevisiae deletion strains, growth OD

Measured: normalized growth

N[C@H](CCCCCP(=O)(O)O)C(=O)O
inactive: locus YAL013W, strain DEP1, stronger effect = lower value 0.989 | locus YAL040C, strain CLN3, stronger effect = lower value 1.06 | locus YCL061C, strain MRC1 (second series), stronger effect = lower value 1.01 | locus YER002W, strain NOP16, stronger effect = lower value 1 | locus YGR078C, strain PAC10, stronger effect = lower value 1 | locus YJR075W, strain HOC1, stronger effect = lower value 1.01 | locus YMR263W, strain SAP30, stronger effect = lower value 1.01 | locus YNL128W, strain TEP1, stronger effect = lower value 0.987 | locus YNL153C, strain GIM3, stronger effect = lower value 1.02 | locus YNL175C, strain NOP13, stronger effect = lower value 0.994 | locus YNL197C, strain WHI3, stronger effect = lower value 0.968 | locus YNL224C, strain SQS1, stronger effect = lower value 1 | locus YOR083W, strain WHI5 (second series), stronger effect = lower value 0.964 | locus YPL055C, strain LGE1, stronger effect = lower value 0.997 | locus YPL241C, strain CIN2, stronger effect = lower value 1
